dFosB act = mouse delta FosB homodimer activation; P13346; purified delta FosB, TAMRA-CDK5 oligo fluorescence polarization; percent of positive-control signal above neutral wells; activation, % at 25 µM; 340,000 tested, 0.99% active; AID 493131;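 active = mean activation above about 17%, with every replicate also reaching it, limit read from the data, passing the limit was not always enough; inconclusive = only one of the two conditions met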
FID counter = displaces DNA intercalator in HCV helicase counter-screen. DNA fluorescent intercalator displacement, fluorescence. AID 1845. inhibition, % at 7.9 µM. 290,000 tested, 0.17% active; in the data active = inhibition above about 37%;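 note: higher means more ethidium bromide displaced from hairpin DNA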
MEKK2 WT-MEK5 = raises or lowers MEK5 binding to wildtype human MEKK2 PB1 domain | Q9Y2U5 | bead flow cytometry, Alexa488-MEK5 binding to MEKK2 WT; actives lie on both sides | binding response (% of control), % at 10 µM | 290,000 tested, 1.1% active | AID 1531; in the data active = binding response below about 67% or above about 130%; inconclusive = no clear call, values can overlap the other calls; inactive = in between
MEKK3 PB1 HTS = MEKK3-MEK5 PB1 interaction, increase or decrease; bead-based flow cytometry, Alexa488-MEK5 binding to MEKK3; actives lie on both sides; 0 = blocked by unlabeled MEK5, 100 = vehicle; binding response (% of control), % at 10 µM; 290,000 tested, 1.4% active; AID 1529;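 active = binding response more than 3 SD above or below the average of its plate-row segment, actives on both sides; inconclusive = wells at one plate position flagged as instrument error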;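 note: Alexa488 bead fluorescence after subtracting the streptavidin-only scavenger bead signal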
Target sequence (Q99759 whole entry, looked up): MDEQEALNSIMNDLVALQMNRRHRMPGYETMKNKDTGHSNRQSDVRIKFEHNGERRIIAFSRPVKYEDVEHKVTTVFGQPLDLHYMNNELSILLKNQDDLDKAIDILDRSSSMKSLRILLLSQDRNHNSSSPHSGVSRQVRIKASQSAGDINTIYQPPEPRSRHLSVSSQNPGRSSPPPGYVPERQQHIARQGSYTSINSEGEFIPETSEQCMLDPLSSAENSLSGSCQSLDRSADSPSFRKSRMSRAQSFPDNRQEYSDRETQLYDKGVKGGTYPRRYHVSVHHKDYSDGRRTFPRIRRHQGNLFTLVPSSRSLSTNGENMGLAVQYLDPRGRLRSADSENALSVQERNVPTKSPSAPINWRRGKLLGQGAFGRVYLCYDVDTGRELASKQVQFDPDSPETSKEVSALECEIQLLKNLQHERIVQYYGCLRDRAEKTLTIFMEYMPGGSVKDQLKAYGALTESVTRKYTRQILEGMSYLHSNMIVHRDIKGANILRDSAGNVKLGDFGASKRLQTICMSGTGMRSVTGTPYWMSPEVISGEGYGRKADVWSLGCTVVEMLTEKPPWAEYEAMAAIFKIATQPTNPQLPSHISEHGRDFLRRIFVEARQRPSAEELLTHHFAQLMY
MEKK2 mut-MEK5 = signal of MEK5 binding to mutant human MEKK2 PB1 domain | AID 1530 | bead flow cytometry, Alexa488-MEK5 binding to MEKK2 mutant | percent response, % at 10 µM | 290,000 tested, 0.35% active; in the data active = percent response above about 24%, passing the limit was not always enough
MEKK2wt confirm = raises or lowers MEK5 binding to wildtype human MEKK2, retest; shares compounds with MEKK3 PB1 HTS; bead flow cytometry, Alexa488-MEK5 binding to MEKK2 WT; actives lie on both sides; binding response (% of control), % at 10 µM; 5,900 tested, 2.4% active; AID 1892; in the data active = binding response below about 16% or above about 210%; inactive = in between
MEKK2mut confirm = signal of MEK5 binding to mutant human MEKK2, retest. shares compounds with MEKK3 PB1 HTS. bead flow cytometry, Alexa488-MEK5 binding to MEKK2 mutant. percent response, % at 10 µM. 5,900 tested, 2% active. AID 1893; in the data active = percent response mostly above about 71%, no sharp cut-off; inactive = mostly below about 38%;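 note: higher means compound restores mutant binding toward wildtype level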
MEKK3-MEK5 inh = confirmation of inhibitors of MEK5 binding to human MEKK3; shares compounds with MEKK3 PB1 HTS; bead flow cytometry, Alexa488-MEK5 binding to MEKK3; hits give low values; binding response (% of control), % at 10 µM; 5,900 tested, 1.8% active;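 active = binding response below 72% of control, or above a set upper limit, though filed actives all read lower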;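 note: lower values mean stronger disruption of MEK5 binding to MEKK3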
A number is an active result; – = inactive; ? = inconclusive; · = no result given; [ ] = another dose, or the depositor's remark. Only some compounds are listed: those with a hit (about 2.9% of all), similar ones and a draw of the others.

SMILES	dFosB act	FID counter	MEKK2 WT-MEK5	MEKK3 PB1 HTS	MEKK2 mut-MEK5	MEKK2wt confirm	MEKK2mut confirm	MEKK3-MEK5 inh
CCOc1ccc(C(=O)COC(=O)Cc2n[nH]c(=O)c3ccccc23)cc1	–	·	·	·	·	·	·	·
Cc1nn(C)cc1C(C)Nc1nc2nonc2nc1N1CCCCC1 (stereo unspecified)	–	–	–	–	–	·	·	·
Cc1ccc(C)c(NC(=S)NNC(=O)c2csc(C)c2C)c1	–	–	2.0[inhibitor]	2.0[inhibitor]	–	–	–	–
Cc1ccnc2nc(C(=O)OCC(=O)NCCc3ccc(Cl)cc3)nn12	–	–	–	135.0	–	–	–	62.0
CCN(CC)C(=O)Oc1cc(=O)n2c3c(cccc13)CCC2	–	–	–	–	–	·	·	·
COc1ccccc1/C=C1\SC(=S)N(CC(=O)Nc2nnc(C)s2)C1=O	·	–	–	–	–	·	·	·
COc1ccc(CCC(=O)Nc2cccc(Cl)c2)cc1	–	–	–	130.0	–	–	–	–
COc1ccc(CN(CC2CCC(C(=O)O)CC2)C(=S)Nc2ccccc2OC)cc1 (stereo unspecified)	–	–	–	–	–	·	·	·
COc1ccc(NC(=O)c2nc[nH]c2C(=O)NCC(=O)OC(C)(C)C)cc1	–	·	–	50[inhibitor]	–	–	–	–
CCCNC(C)C(=O)Nc1c(C)csc1C(=O)OC (stereo unspecified)	–	·	·	·	·	·	·	·
CCCCN(C)C(=O)c1nc2ccccn2c1CNC1CCC1	–	–	–	–	–	·	·	·
CCOc1ccccc1NC(=O)CSc1nnc(CNC(=O)c2ccccc2F)o1	–	–	–	–	–	·	·	·
CCOC(=O)COc1c(OC)cc(Cl)cc1C1NC(=O)NC(C)=C1C(C)=O (stereo unspecified)	–	–	–	–	–	·	·	·
CCOc1ccc(CCN2C(=O)C(=O)N([C@@H](Cc3ccc(O)cc3)CN3CCC[C@@H]3CN3C(=O)C(=O)NC[C@@H]3Cc3ccccc3)C[C@@H]2Cc2ccccc2)cc1	–	·	·	·	·	·	·	·
OCCNc1nc2ccccc2nc1NCCO	–	–	–	–	–	·	·	·
Cc1ccc(SCCCCN2CCNCC2)cc1	–	–	–	–	–	·	·	·
C=C(CN(C)C)C(=O)c1ccc2c(c1)OCO2	–	·	·	·	·	·	·	·
CC(=O)Nc1ccc(-c2nc3c(C)cccc3[nH]2)cc1	–	–	3.0[inhibitor]	3.0[inhibitor]	–	–	–	–
COc1cc(/C=C/C(=O)Nc2ccc(C)cc2)cc(OC)c1OC	–	–	–	–	–	·	·	·
CCOc1ccccc1CN1CCN(Cc2[nH]c3ccccc3c2C)CC1CCO (stereo unspecified)	–	–	–	–	–	·	·	·
Cc1ccc(S(=O)(=O)N2C=CC(C(F)(F)F)=NCC2)cc1	–	–	1.0[inhibitor]	1.0[inhibitor]	–	–	–	–
Cc1cc(C(=O)NC2=NCCS2)c2ccccc2n1	–	–	–	132	–	–	–	–
CCOC(=O)c1cn[nH]c1NC(=S)Nc1ccc(OC)cc1	–	–	–	50[inhibitor]	–	–	–	–
CCOC(=O)c1nnn2c1nc(SCC(C)=O)c1ccccc12	·	–	138.0	132.0	–	–	–	–
COc1ccccc1CCN1CCCC(CN(C)Cc2ccc(OCCO)cc2)C1 (stereo unspecified)	–	–	–	–	–	·	·	·
SMILES	dFosB act	FID counter	MEKK2 WT-MEK5	MEKK3 PB1 HTS	MEKK2 mut-MEK5	MEKK2wt confirm	MEKK2mut confirm	MEKK3-MEK5 inh
Cc1ccc2nc(Cl)cc(=O)n2c1	–	·	·	·	·	·	·	·
O=C(COc1ccc(Cl)cc1)NCCS(=O)(=O)N1CCN(c2ccccc2F)CC1	–	–	–	–	–	·	·	·
Cc1ccc(C)c(-n2c(SCC(=O)Nc3nnc(C)s3)nnc2-c2ccoc2C)c1	–	–	2.0[inhibitor]	2.0[inhibitor]	–	–	–	–
CCOc1ccc(C(=O)COC(=O)c2cc(=O)[nH]c3ccccc23)cc1	–	·	·	·	·	·	·	·
O=C(CSc1nc2ccccc2[nH]1)N1CCCCC1	–	–	–	–	–	·	·	·
Cc1ccc(OC(F)F)c(NC(=O)Nc2cccc(C(F)(F)F)c2)c1	–	–	203	–	55	–	–	–
COc1cc(/C=N/NC(=O)c2cc3ccccc3cc2O)ccc1OCCN1CCCCC1	78.6	–	229.0	–	–	207.0	82.0	–
COc1ccc(CCC(=O)NCC2CCCCC2)cc1OC	–	–	–	–	–	·	·	·
CCOC(=O)Cc1csc(NC(=O)Cc2ccc([N+](=O)[O-])cc2)n1	–	–	–	132.0	–	–	–	–
O=C(c1ccccc1)N1CCN(c2ccc(N3CCOCC3)nn2)CC1	–	·	·	·	·	·	·	·
Cc1[nH]n(-c2cccc3ccccc23)c(=O)c1/C=N/NC(=O)c1cccc([N+](=O)[O-])c1	–	–	–	61[inhibitor]	–	–	–	–
Cc1ccc(C(=O)NCCc2nnc3ccc(SCC(=O)Nc4c(C)cc(C)cc4C)nn23)cc1	–	–	–	133	–	–	–	–
O=C(COC(=O)c1ccccc1O)NC(=O)NCc1ccccc1	–	·	·	·	·	·	·	·
CCOC(=O)C1CCN(C(=O)CCc2ccc(S(=O)(=O)NCC(C)C)cc2)CC1	–	–	–	–	26.0	–	–	–
COC(=O)c1cc(C)nc(Sc2ccccc2N)n1	·	–	–	–	–	·	·	·
COC(=O)/C(=C\c1ccc2c(c1)c1ccccc1n2C)NC(=O)c1ccccc1	–	–	2.0[inhibitor]	2.0[inhibitor]	–	–	–	–
CCCCNC(=S)N(CCN(CC)CC)Cc1cc2cc3c(cc2[nH]c1=O)OCO3	–	–	–	–	24.0	–	–	–
COCCN(CC(=O)Nc1cccc(C)c1C)C(=O)c1oc2ccccc2c1C	–	·	·	·	·	·	·	·
CCn1c(Cc2ccccc2)nnc1SCC(=O)Nc1ccc(OC)cc1	–	–	–	44[inhibitor]	–	–	–	–
S=C(Nc1ccc(Cl)cc1Cl)NC1CCN(Cc2ccccc2)CC1	–	–	–	–	53.0	–	–	–
Oc1c(Cl)cc(Cl)cc1/C=N/Nc1ncc(Br)cn1	–	–	–	138.0	–	–	–	–
COc1cc(/C=C2/N=C(c3ccccc3)OC2=O)c(F)cc1OCc1ccccc1	–	·	–	–	–	·	·	·

Screens from PubChem BioAssay.
